Test results as given in PubChem BioAssay AID1159580 (chemical genetic matrix, 2015).
Out of some 5,500 compounds screened, about 2,000 (36%) were called active. Roughly 18% stayed inconclusive and do not appear here. Cut-off read from the data, not from the text of the source: active = normalized growth mostly below about 0.91 (no sharp cut-off); inconclusive = no clear call, values can overlap the other calls; inactive = mostly above about 0.92. This is one part of the list.

Assay: chemical genetic growth profiling, strain panel (AID 1159580);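 note: tested at 20 µM; growth read once vehicle control cultures reached saturation at 30 °C; 1 = growth at the plate median or of vehicle wells; lower values mean less growth of the strain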
Details: growth OD
[1] = S. cerevisiae deletion strains, locus YDL101C, strain DUN1, hits give low values
[2] = S. cerevisiae deletion strains, locus YHR030C, strain SLT2, hits give low values

Measured: normalized growth

CCCOc1ccccc1/C=N\NC(=S)Nc1cccc(F)c1
inactive: S. cerevisiae deletion strains, locus YAL013W, strain DEP1, hits give low values 0.999 | S. cerevisiae deletion strains, locus YBR229C, strain ROT2, hits give low values 1.02 | S. cerevisiae deletion strains, locus YCL061C, strain MRC1, hits give low values 1.01 | [1] 1.04 | S. cerevisiae deletion strains, locus YDR150W, strain NUM1, hits give low values 1 | S. cerevisiae deletion strains, locus YEL061C, strain CIN8, hits give low values 1 | S. cerevisiae deletion strains, locus YGR078C, strain PAC10, hits give low values 1 | S. cerevisiae deletion strains, locus YGR229C, strain SMI1, hits give low values 1.01 | [2] 0.921 | S. cerevisiae deletion strains, locus YHR087W, strain rtc3, hits give low values 1.03 | S. cerevisiae deletion strains, locus YJL187C, strain SWE1, hits give low values 1 | S. cerevisiae deletion strains, locus YJR043C, strain POL32, hits give low values 1.01 | S. cerevisiae deletion strains, locus YJR075W, strain HOC1, hits give low values 1.08 | S. cerevisiae deletion strains, locus YLR039C, strain RIC1, hits give low values 1.02 | S. cerevisiae deletion strains, locus YLR058C, strain SHM2 (second series), hits give low values 1 | S. cerevisiae deletion strains, locus YLR085C, strain ARP6, hits give low values 0.882 | S. cerevisiae deletion strains, locus YLR262C, strain YPT6, hits give low values 1.02 | S. cerevisiae deletion strains, locus YML094W, strain GIM5, hits give low values 1.01 | S. cerevisiae deletion strains, locus YMR219W, strain ESC1, hits give low values 1.01 | S. cerevisiae deletion strains, locus YMR263W, strain SAP30, hits give low values 0.966 | S. cerevisiae deletion strains, locus YMR307W, strain GAS1, hits give low values 0.93 | S. cerevisiae deletion strains, locus YNL153C, strain GIM3, hits give low values 1 | S. cerevisiae deletion strains, locus YNL298W, strain CLA4 (second series), hits give low values 0.983 | S. cerevisiae deletion strains, locus YNL322C, strain KRE1, hits give low values 1.03 | S. cerevisiae deletion strains, locus YNR030W, strain Alg12, hits give low values 0.988 | S. cerevisiae deletion strains, locus YPL055C, strain LGE1, hits give low values 0.945 | S. cerevisiae deletion strains, locus YPL241C, strain CIN2, hits give low values 0.996 | S. cerevisiae deletion strains, locus YPR135W, strain CTF4, hits give low values 0.987 | S. cerevisiae strains, strain wild type, hits give low values 1

O=C(/C=C/c1ccc2c(c1)OCO2)Nc1ccc(Br)cc1
active: S. cerevisiae deletion strains, locus YLR113W, strain HOG1, hits give low values 0.754
inactive: S. cerevisiae deletion strains, locus YAR019C, strain CDC15, hits give low values 0.962 | S. cerevisiae deletion strains, locus YBL105C, strain PKC1, hits give low values 0.962 | S. cerevisiae deletion strains, locus YBR135W, strain CKS1, hits give low values 0.972 | S. cerevisiae deletion strains, locus YBR136W, strain MEC1, hits give low values 0.961 | S. cerevisiae deletion strains, locus YBR160W, strain CDC28, hits give low values 0.967 | S. cerevisiae deletion strains, locus YDL017W, strain CDC7, hits give low values 0.964 | S. cerevisiae deletion strains, locus YDL028C, strain MPS1, hits give low values 0.962 | [1] 0.955 | S. cerevisiae deletion strains, locus YDL108W, strain KIN28, hits give low values 0.961 | S. cerevisiae deletion strains, locus YDL132W, strain cdc53, hits give low values 0.96 | S. cerevisiae deletion strains, locus YDL214C, strain PRR2, hits give low values 0.922 | S. cerevisiae deletion strains, locus YDR052C, strain DBF4, hits give low values 0.953 | S. cerevisiae deletion strains, locus YDR054C, strain cdc34, hits give low values 0.958 | S. cerevisiae deletion strains, locus YDR226W, strain ADK1, hits give low values 0.968 | S. cerevisiae deletion strains, locus YDR477W, strain SNF1, hits give low values 0.962 | S. cerevisiae deletion strains, locus YER123W, strain YCK3, hits give low values 0.9 | S. cerevisiae deletion strains, locus YER133W, strain GLC7, hits give low values 0.976 | S. cerevisiae deletion strains, locus YFL009W, strain cdc4, hits give low values 0.954 | S. cerevisiae deletion strains, locus YFL029C, strain CAK1, hits give low values 0.962 | S. cerevisiae deletion strains, locus YFR003C, strain YPI1, hits give low values 0.957 | S. cerevisiae deletion strains, locus YFR019W, strain FAB1, hits give low values 0.987 | S. cerevisiae deletion strains, locus YFR028C, strain CDC14, hits give low values 0.955 | S. cerevisiae deletion strains, locus YGR040W, strain KSS1, hits give low values 0.95 | S. cerevisiae deletion strains, locus YGR052W, strain FMP48, hits give low values 0.909 | S. cerevisiae deletion strains, locus YGR092W, strain DBF2, hits give low values 0.767 | [2] 0.86 | S. cerevisiae deletion strains, locus YHR079C, strain IRE1, hits give low values 0.872 | S. cerevisiae deletion strains, locus YHR082C, strain KSP1, hits give low values 0.965 | S. cerevisiae deletion strains, locus YHR205W, strain SCH9, hits give low values 0.791 | S. cerevisiae deletion strains, locus YIL147C, strain SLN1, hits give low values 0.962 | S. cerevisiae deletion strains, locus YJL095W, strain BCK1, hits give low values 0.77 | S. cerevisiae deletion strains, locus YJL128C, strain PBS2, hits give low values 0.918 | S. cerevisiae deletion strains, locus YJL157C, strain FAR1, hits give low values 0.974 | S. cerevisiae deletion strains, locus YJR016C, strain ILV3, hits give low values 0.958 | S. cerevisiae deletion strains, locus YJR066W, strain TOR1 (second series), hits give low values 0.972 | S. cerevisiae deletion strains, locus YJR066W, strain TOR1, hits give low values 0.912 | S. cerevisiae deletion strains, locus YKL048C, strain ELM1, hits give low values 0.931 | S. cerevisiae deletion strains, locus YKL067W, strain YNK1, hits give low values 0.932 | S. cerevisiae deletion strains, locus YKL101W, strain HSL1, hits give low values 0.933 | S. cerevisiae deletion strains, locus YKL193C, strain SDS22, hits give low values 0.954 | S. cerevisiae deletion strains, locus YKL203C, strain TOR2, hits give low values 1.03 | S. cerevisiae deletion strains, locus YLR133W, strain CKI1, hits give low values 0.96 | S. cerevisiae deletion strains, locus YLR403W, strain SFP1, hits give low values 0.927 | S. cerevisiae deletion strains, locus YML070W, strain DAK1, hits give low values 0.9 | S. cerevisiae deletion strains, locus YMR001C, strain CDC5, hits give low values 0.957 | S. cerevisiae deletion strains, locus YMR205C, strain PFK2 (second series), hits give low values 0.938 | S. cerevisiae deletion strains, locus YMR277W, strain FCP1, hits give low values 0.959 | S. cerevisiae deletion strains, locus YNL006W, strain LST8, hits give low values 0.974 | S. cerevisiae deletion strains, locus YNL020C, strain ARK1, hits give low values 0.955 | S. cerevisiae deletion strains, locus YNL161W, strain CBK1, hits give low values 0.971 | S. cerevisiae deletion strains, locus YNL183C, strain NPR1, hits give low values 0.889 | S. cerevisiae deletion strains, locus YNL207W, strain RIO2, hits give low values 0.953 | S. cerevisiae deletion strains, locus YNL222W, strain SSU72, hits give low values 0.966 | S. cerevisiae deletion strains, locus YNL307C, strain MCK1 (second series), hits give low values 0.854 | S. cerevisiae deletion strains, locus YOL078W, strain AVO1, hits give low values 0.945 | S. cerevisiae deletion strains, locus YOL136C, strain PFK27, hits give low values 0.889 | S. cerevisiae deletion strains, locus YOR061W, strain CKA2, hits give low values 0.973 | S. cerevisiae deletion strains, locus YOR119C, strain RIO1, hits give low values 1.02 | S. cerevisiae deletion strains, locus YOR231W, strain MKK1, hits give low values 0.847 | S. cerevisiae deletion strains, locus YOR329C, strain SCD5, hits give low values 0.963 | S. cerevisiae deletion strains, locus YPL031C, strain PHO85, hits give low values 0.962 | S. cerevisiae deletion strains, locus YPL153C, strain RAD53, hits give low values 0.97 | S. cerevisiae deletion strains, locus YPL204W, strain HRR25, hits give low values 0.95 | S. cerevisiae deletion strains, locus YPL209C, strain IPL1, hits give low values 0.963 | S. cerevisiae deletion strains, locus YPL256C, strain CLN2, hits give low values 0.954 | S. cerevisiae deletion strains, locus YPR025C, strain CCL1, hits give low values 0.958 | S. cerevisiae deletion strains, locus YPR106W, strain ISR1, hits give low values 0.946 | S. cerevisiae deletion strains, locus YPR111W, strain DBF20, hits give low values 0.925 | S. cerevisiae deletion strains, strain NNK1, hits give low values 0.939 | S. cerevisiae deletion strains, strain TSCII, hits give low values 0.968
